# Source: PubChem BioAssay
# Values without a mark were called inactive. Activity calls are given as the source filed them. Unless noted, no stated cut-off is given here; in the data, active means inhibition above about 25%; inactive means the rest.
# What was measured:
# [1] = molecular target: Nuclear receptor coactivator 1 (Homo sapiens) (UniProt Q15788); assay: SRC1 coactivator transcriptional activity inhibitors, confirmation, cell-based, luminescence, quadruplicate (AID 588820;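 active means mean inhibition above 46.68%, the untreated control wells mean plus 3 SD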;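 further: 0% = DMSO wells and 100% = gossypol 36 µM treated wells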); conditions: HEK293 GAL4-SRC1 luciferase reporter, at 3.6 µM, stronger effect = higher value
# Chain of Nuclear receptor coactivator 1 (Homo sapiens) (Q15788 whole entry, looked up, the tested form may be a part): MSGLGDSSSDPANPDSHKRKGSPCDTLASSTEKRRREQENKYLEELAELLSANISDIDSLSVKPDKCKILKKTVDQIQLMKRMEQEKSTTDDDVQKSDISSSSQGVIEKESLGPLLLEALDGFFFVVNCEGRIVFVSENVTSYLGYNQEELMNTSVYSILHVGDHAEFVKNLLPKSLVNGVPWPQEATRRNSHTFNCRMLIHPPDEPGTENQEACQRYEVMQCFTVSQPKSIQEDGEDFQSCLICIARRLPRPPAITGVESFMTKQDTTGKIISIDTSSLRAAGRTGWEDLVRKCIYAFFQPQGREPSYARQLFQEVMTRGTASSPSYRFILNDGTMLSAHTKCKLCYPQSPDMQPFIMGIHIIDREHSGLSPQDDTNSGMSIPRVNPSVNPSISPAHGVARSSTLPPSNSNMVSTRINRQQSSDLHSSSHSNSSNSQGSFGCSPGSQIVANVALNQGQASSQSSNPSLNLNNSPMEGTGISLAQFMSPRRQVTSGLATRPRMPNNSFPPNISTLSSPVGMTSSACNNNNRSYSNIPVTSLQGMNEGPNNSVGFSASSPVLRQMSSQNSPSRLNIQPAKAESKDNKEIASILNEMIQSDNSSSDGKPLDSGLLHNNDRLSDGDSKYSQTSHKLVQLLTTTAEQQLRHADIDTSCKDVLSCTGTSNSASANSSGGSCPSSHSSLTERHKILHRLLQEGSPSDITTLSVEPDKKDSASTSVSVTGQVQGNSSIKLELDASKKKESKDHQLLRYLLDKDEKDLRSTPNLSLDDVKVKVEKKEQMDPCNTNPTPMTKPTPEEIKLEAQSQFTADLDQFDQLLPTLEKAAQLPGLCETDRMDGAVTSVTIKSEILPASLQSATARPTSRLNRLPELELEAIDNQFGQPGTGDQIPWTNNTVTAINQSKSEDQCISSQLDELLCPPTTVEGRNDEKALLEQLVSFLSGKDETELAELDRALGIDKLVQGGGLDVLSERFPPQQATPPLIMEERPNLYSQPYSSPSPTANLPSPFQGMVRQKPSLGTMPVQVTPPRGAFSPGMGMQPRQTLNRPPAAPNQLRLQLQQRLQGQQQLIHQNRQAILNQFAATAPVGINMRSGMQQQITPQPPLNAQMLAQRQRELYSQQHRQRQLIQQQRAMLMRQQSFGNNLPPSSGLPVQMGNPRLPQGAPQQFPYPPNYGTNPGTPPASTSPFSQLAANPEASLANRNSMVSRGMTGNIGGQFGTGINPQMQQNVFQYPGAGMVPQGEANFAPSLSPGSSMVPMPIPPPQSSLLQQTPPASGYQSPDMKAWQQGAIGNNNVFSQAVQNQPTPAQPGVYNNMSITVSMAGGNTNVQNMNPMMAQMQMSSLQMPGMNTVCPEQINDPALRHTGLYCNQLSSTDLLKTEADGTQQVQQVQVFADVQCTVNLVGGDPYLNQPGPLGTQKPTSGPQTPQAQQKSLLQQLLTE
# [2] = VP16 transactivation inhibitors, counter-screen for SRC1 inhibitor project, cell-based, luminescence, high throughput (AID 588824); conditions: cell-based VP16 transactivation luciferase luminescence; at 3.6 µM; stronger effect = higher value
SMILES,inhibition [1] [%],inhibition [2]
COC(=O)c1ccc(/C=N\NC(=O)CC(=O)NCCc2ccccc2)cc1,-1.47,-15.5%
COc1ccc(-n2cnc(N)c2C(=O)c2cccc([N+](=O)[O-])c2)cc1,38.1,18.6%
O=C1NCCc2c1[nH]c1ccc([N+](=O)[O-])cc21,23.1,18.1%
O=C(NCc1ccccn1)c1ccc(OC2CCN(Cc3ccc(F)cc3F)CC2)cc1,-0.3,3.5%
COc1cc2c(cc1OC)CN(CC(=O)Nc1cccc([N+](=O)[O-])c1)CC2,4.85,6.41%
O=C(CNC(=O)c1cccc(F)c1)N/N=C/c1cc(Br)ccc1OC(=O)/C=C/c1ccco1,3.9,6.51%
COc1ccccc1C(=O)N(Cc1ccc(C)o1)C1CCS(=O)(=O)C1 (centres undefined),-7.5,3.3%
Cc1csc(-c2cc(C(=O)NCc3cc(C(F)(F)F)cc(C(F)(F)F)c3)n[nH]2)c1,20.5,47.2% (active)
CC1Sc2n(c3ccccc3[n+]2C)N=C1c1ccccc1 (centres undefined),-6.75,11.7%
Cc1nc2ccccc2c2oc(C(=O)Nc3ccc(C(C)C)cc3)cc12,-6.16,-1.6%
COc1ccc2cc3cc(C(=O)NCCc4ccc(OC)c(OC)c4)oc3nc2c1,-32.9,42.2% (active)
OC(CN1CCN(c2cccc(Cl)c2)CC1)c1ccccc1 (centres undefined),-16.2,-6.51%
O=C(Nc1cccc(F)c1)/C(=C\c1ccco1)NC(=O)c1ccco1,-13.4,-7.03%
O=C(Nc1nc(-c2ccccn2)cs1)c1cccc(-n2cnnn2)c1,17.6,7.13%
Cn1c(N)c(C(=O)CSc2nn(-c3ccccc3)c(=S)s2)c(=O)n(C)c1=O,8.31,17.7%
Cc1cc(-c2ccc(F)cc2)n2ncc(-c3ccccc3)c2n1,-87.3,-34.6%
CC1=C(C(=O)OCc2ccccc2)C(c2ccsc2)C(C#N)=C(N)O1 (centres undefined),-1.74,3.63%
Fc1ccc2[nH]c3c(NCc4ccccc4)ncnc3c2c1,2.59,20.2%
Cn1c(=O)c2[nH]c(COc3ccc(C(C)(C)C)cc3)nc2n(C)c1=O,29.4,18.8%
O=C(CSc1nc(-c2cccs2)cc(C(F)(F)F)n1)Nc1cc(OCC(F)(F)C(F)F)cc([N+](=O)[O-])c1,17.1,-0.51%
O=C(CS(=O)c1ccc(F)cc1)N1CCOCC1 (centres undefined),-1.56,-3.56%
CN1C(=O)C(O)(C2CCCCCC2=O)c2ccccc21 (centres undefined),-7.54,-0.98%
Cc1cnc(C(=O)Nc2cccc3cccnc23)cn1,-34.4,-21.9%
CC(Oc1ccccc1)C(=O)N1CCC2(CC1)CC(=O)c1ccccc1O2 (centres undefined),5.89,3.37%

SMILES,inhibition [1] [%],inhibition [2]
C[C@H](N)c1nnc(SCC(N)=O)o1,-1.81,-12.9%
COc1cccc(OCCn2cc(C(C)=O)c3ccccc32)c1,10.7,30.8% (active)
CC(=O)c1cccc(NC(=O)c2cc(Cl)sc2Cl)c1,-60.7,-30.6%
COc1cc(C(=O)NC(=S)NNC(=O)c2cnccn2)cc(OC)c1OC,19.6,-5.2%
COc1ccc(-c2n[nH]c(=S)n2-c2ccc(C)cc2)cc1,-68.5,-40%
O=S(=O)(Nc1ccc2c(c1)OCCO2)c1cccs1,1.12,-9.45%
COc1ccc(CCC(=O)Nc2ccc(Cl)c(S(=O)(=O)N3CCCC3)c2)cc1,12.1,27.8% (active)
CCOC(=O)C1=C[C@@H](CC)N(S(=O)(=O)c2ccc([N+](=O)[O-])cc2)[C@H]1c1ccccc1,-2.32,-3.27%
C=C1C(=O)O[C@@H]2[C@H]1CC[C@H](C)[C@]1(O)CCC(=O)[C@@]21C,-18,11.1%
Cc1cc(C)c(CN2CCN(C(=O)Cn3cnc4c(OCc5ccccc5)ncnc43)CC2)c(C)c1,4.65,38.5% (active)
COC(=O)N(NC(=O)C(O)(CCC(C)C)CCC(C)C)c1ccccc1,16.2,11.5%
COc1ccccc1-n1nnnc1SC(C)C(=O)NC1CCCC1 (centres undefined),-17.1,-10.9%
CCOc1cccc(/C=N/NC(=O)c2cc(C3CC3)[nH]n2)c1O,21.5,21.7%
CCOc1ccc(CCNC(=O)CSCc2ccc(C)cc2)cc1OCC,-18.5,-1.5%
CC(C)(C)c1ccc(-n2ncc3c2CCCC3NC(=O)CN2CCOC2=O)cc1 (centres undefined),-6.1,7.65%
COc1ccc(Cl)cc1NC(=O)CSc1nc(=O)n(CCN(C)C)c2c1CCCC2,-13.4,-0.03%
COc1ccc(CCC(C)NCc2cc(OC)cc(OC)c2)cc1 (centres undefined),-28.3,-6.4%
O=C(NC1CCCCC1)c1n[nH]c2c1CCCCC2,-44.7,-18.1%
COc1cccc(/C=N/NC(=O)CSc2ccccc2C)c1O,-0.52,6.05%
COc1ccc(NC(=O)CCn2c(=S)[nH]c3ccccc3c2=O)cc1,2.22,0.97%
COc1ccc(-c2[nH]ncc2CN(C)Cc2nonc2C)c(OC)c1,-25,-13.1%
COc1ccc(Cc2nnc(SCC(=O)Nc3ccc(C)c(Cl)c3)[nH]c2=O)cc1,6.82,7.22%
CCCc1cc(=O)oc2cc(O[C@@H]3O[C@H](CO)[C@@H](O)[C@H](O)[C@H]3O)ccc12,-9.52,-11.7%
Cn1c(=O)c([N+](=O)[O-])c(NCCc2ccccc2)c2ccccc21,4.22,4.74%

SMILES,inhibition [1] [%],inhibition [2]
COc1ccc(C(=O)N2CCN(c3ccc(NC(=O)c4cccs4)cc3)CC2)cc1,2.7,-1.25%
Cc1sc(NC(=O)c2ccco2)c(C(c2cccnc2)N2CCC(C)CC2)c1C (centres undefined),-5.49,26.1% (active)
CC(OC(=O)CSCC(=O)Nc1ccc(Cl)cc1)C(=O)N(C)Cc1ccccc1 (centres undefined),-7.38,1.96%
O=C(c1ccccc1)C1CCN(C(=O)c2ccc(Cl)cc2)CC1,7.58,5.47%
COC(=O)C(=N/Nc1ccccc1C(=O)OC)/C(C)=N/O,-2.93,-4.44%
CCNc1nc2c(c(=O)n(C)c(=O)n2C)n1Cc1ccc(Cl)cc1,-0.87,23.4%
CCCC(=O)N1CCCC(c2cc(C(=O)Nc3ccccc3)no2)C1 (centres undefined),-49.1,-30.6%
CCc1ccc(CN(C)C(=O)C2CCC(=O)N(CC3CCCCC3)C2)cc1 (centres undefined),-5.12,2.92%
CN(C)c1ccncc1C(=O)Nc1ccc(F)cc1F,-3.76,-9.03%
CCCCc1ccc(NC(=O)c2ccc(N(C)S(C)(=O)=O)cc2)cc1,-25.4,31.3% (active)
COc1cccc(CNc2nc3cc(-c4ccsc4)sc3c(=O)n2C)c1OC,-0.05,25.6% (active)
O=C(Nc1nc(-c2ccc(F)c(F)c2)cs1)c1cnccn1,7.57,-11.4%
Cc1ccc(S(=O)(=O)NCCC2=CCCCC2)cc1,-5.59,7%
CC(C)C(=O)NC(Nc1cccc([N+](=O)[O-])c1)C(Cl)(Cl)Cl (centres undefined),1.13,0.4%
Cc1ccc(NC(=O)CN(C(=O)N2CCN(C)CC2)S(=O)(=O)c2ccc(C)cc2)cc1,-4.36,-2.41%
O=C(Nc1ccncc1)c1ccc(Cl)c(S(=O)(=O)N2CCc3ccccc32)c1,-6.49,36.8% (active)
C[C@H]1CN([C@@H](C)CO)C(=O)CCCn2nncc2CO[C@H]1CN(C)C(=O)C1CCCCC1,-19.8,-11.3%
Cc1cccc(N2CCN(S(=O)(=O)c3cc(-c4cc(C)no4)ccc3C)CC2C)c1 (centres undefined),-10.5,33.8% (active)
COc1ccc(-n2c(SC(C)C(=O)Nc3ncc(Cl)cc3Cl)nc3ccccc32)cc1 (centres undefined),35.4,79.4% (active)
Nc1nc(N)c2c(ccc3nccc32)[nH]1,-7.68,24.9%
Cc1nn(CC(=O)N2CCN(c3cccc(C(F)(F)F)c3)CC2)c(=O)c2cccn12,23.4,8.52%
CCCCC(=O)NC(c1cccc([N+](=O)[O-])c1)c1ccc2cccnc2c1O (centres undefined),13.2,24%
CC(=NCc1cccc(Cl)c1)c1nc(-c2ccco2)oc1O,4.53,45% (active)
CCCCCCCCNc1ncnc2[nH]ncc12,-9.61,19.6%
